Key:
[1] = target: Mast/stem cell growth factor receptor Kit (Homo sapiens) (UniProt P10721); conditions: at 1 µM
[2] = target: Mast/stem cell growth factor receptor Kit (Homo sapiens) (UniProt P10721); conditions: at 10 µM
[3] = target: Proto-oncogene tyrosine-protein kinase Src (Homo sapiens) (UniProt P12931); conditions: at 1 µM
[4] = target: Proto-oncogene tyrosine-protein kinase Src (Homo sapiens) (UniProt P12931); conditions: at 10 µM
[5] = target: Serine/threonine-protein kinase mTOR (Homo sapiens) (UniProt P42345); conditions: at 1 µM
[6] = target: Serine/threonine-protein kinase mTOR (Homo sapiens) (UniProt P42345); conditions: at 10 µM
[7] = target: Serine/threonine-protein kinase mTOR (Homo sapiens) (UniProt P42345); conditions: at 1 µM; remark: listed apart in the source
[8] = target: Serine/threonine-protein kinase mTOR (Homo sapiens) (UniProt P42345); conditions: at 10 µM; remark: listed apart in the source
[9] = target: Ribosomal protein S6 kinase beta-1 (Homo sapiens) (UniProt P23443); conditions: at 1 µM
[10] = target: Ribosomal protein S6 kinase beta-1 (Homo sapiens) (UniProt P23443); conditions: at 10 µM
[11] = target: Serine/threonine-protein kinase Nek6 (Homo sapiens) (UniProt Q9HC98); conditions: at 1 µM
[12] = target: Serine/threonine-protein kinase Nek6 (Homo sapiens) (UniProt Q9HC98); conditions: at 10 µM
[13] = target: Serine/threonine-protein kinase Nek7 (Homo sapiens) (UniProt Q8TDX7); conditions: at 1 µM
[14] = target: Serine/threonine-protein kinase Nek7 (Homo sapiens) (UniProt Q8TDX7); conditions: at 10 µM
[15] = target: T1, Serine/threonine-protein kinase NLK (Homo sapiens) (UniProt Q9UBE8); conditions: at 1 µM
T1 sequence (whole entry): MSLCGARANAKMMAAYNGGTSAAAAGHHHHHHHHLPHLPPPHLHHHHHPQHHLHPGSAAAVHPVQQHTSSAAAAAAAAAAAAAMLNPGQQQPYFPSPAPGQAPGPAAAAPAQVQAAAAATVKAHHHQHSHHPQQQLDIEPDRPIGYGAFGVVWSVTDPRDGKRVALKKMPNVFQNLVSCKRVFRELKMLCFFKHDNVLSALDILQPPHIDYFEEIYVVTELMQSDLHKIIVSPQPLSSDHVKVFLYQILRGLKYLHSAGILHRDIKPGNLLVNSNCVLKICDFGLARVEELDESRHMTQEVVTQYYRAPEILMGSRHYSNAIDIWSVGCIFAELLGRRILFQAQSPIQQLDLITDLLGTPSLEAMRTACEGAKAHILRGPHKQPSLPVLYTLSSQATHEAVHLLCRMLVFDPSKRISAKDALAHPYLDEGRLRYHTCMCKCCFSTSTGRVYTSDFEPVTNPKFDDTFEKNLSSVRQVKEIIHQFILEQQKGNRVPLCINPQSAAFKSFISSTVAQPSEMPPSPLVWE

[16] = target: T1, Serine/threonine-protein kinase NLK (Homo sapiens); conditions: at 10 µM
[17] = target: Serine/threonine-protein kinase PAK 2 (Homo sapiens) (UniProt Q13177); conditions: at 1 µM
[18] = target: Serine/threonine-protein kinase PAK 2 (Homo sapiens) (UniProt Q13177); conditions: at 10 µM

Ribosomal protein S6 kinase beta-1 (Homo sapiens), sequence (P23443 whole entry, looked up): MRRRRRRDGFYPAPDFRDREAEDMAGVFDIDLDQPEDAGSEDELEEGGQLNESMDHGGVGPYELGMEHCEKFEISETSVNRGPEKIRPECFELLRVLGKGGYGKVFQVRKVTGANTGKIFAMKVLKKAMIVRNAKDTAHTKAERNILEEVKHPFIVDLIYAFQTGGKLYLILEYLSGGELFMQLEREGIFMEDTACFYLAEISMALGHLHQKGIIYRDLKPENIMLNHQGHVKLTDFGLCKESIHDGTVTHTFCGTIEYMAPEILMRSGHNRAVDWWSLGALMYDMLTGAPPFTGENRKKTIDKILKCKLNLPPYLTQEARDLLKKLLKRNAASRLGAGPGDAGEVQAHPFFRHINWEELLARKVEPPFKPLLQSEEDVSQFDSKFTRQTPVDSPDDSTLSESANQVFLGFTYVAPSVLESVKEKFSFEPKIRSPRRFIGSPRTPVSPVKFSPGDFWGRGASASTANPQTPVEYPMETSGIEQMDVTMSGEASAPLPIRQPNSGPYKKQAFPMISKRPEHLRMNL
Serine/threonine-protein kinase Nek7 (Homo sapiens), sequence (Q8TDX7 whole entry, looked up): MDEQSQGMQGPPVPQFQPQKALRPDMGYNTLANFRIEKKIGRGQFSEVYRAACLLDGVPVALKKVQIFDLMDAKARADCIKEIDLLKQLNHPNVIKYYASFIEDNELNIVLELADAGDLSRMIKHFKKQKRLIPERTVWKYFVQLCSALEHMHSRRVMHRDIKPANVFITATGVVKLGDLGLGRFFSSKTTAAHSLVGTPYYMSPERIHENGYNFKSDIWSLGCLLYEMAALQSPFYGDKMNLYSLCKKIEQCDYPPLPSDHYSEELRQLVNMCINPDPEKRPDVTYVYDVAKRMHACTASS
Serine/threonine-protein kinase PAK 2 (Homo sapiens), sequence (Q13177 whole entry): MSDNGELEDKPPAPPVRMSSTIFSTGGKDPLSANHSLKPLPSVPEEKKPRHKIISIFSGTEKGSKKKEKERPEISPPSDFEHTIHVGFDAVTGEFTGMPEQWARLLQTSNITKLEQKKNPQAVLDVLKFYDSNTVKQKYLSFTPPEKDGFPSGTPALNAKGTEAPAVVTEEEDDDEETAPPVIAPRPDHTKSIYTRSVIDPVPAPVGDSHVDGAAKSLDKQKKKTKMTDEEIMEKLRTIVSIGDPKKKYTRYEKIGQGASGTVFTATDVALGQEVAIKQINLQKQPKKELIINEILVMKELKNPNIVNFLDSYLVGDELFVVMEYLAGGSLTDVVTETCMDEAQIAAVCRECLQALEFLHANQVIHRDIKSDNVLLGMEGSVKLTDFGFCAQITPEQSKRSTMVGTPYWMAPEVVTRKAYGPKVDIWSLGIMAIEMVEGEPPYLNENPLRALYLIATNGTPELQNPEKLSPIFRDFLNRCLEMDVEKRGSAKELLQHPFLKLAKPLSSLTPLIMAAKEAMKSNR
Proto-oncogene tyrosine-protein kinase Src (Homo sapiens), sequence (P12931 2-536 limits assumed): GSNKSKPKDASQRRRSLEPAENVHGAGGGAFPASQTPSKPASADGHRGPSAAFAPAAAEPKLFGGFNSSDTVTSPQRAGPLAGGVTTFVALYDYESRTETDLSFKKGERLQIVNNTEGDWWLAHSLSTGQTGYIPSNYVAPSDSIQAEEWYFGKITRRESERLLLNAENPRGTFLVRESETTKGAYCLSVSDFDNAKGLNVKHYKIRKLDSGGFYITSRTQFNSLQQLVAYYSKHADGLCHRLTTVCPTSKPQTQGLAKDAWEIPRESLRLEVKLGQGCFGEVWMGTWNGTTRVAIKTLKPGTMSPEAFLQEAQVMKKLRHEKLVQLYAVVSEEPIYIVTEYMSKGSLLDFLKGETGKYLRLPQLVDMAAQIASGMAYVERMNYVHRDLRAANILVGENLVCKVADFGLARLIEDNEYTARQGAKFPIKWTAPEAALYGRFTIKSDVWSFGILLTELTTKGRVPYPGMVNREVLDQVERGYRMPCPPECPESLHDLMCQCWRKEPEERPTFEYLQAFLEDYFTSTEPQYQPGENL
Mast/stem cell growth factor receptor Kit (Homo sapiens), sequence (P10721 whole entry): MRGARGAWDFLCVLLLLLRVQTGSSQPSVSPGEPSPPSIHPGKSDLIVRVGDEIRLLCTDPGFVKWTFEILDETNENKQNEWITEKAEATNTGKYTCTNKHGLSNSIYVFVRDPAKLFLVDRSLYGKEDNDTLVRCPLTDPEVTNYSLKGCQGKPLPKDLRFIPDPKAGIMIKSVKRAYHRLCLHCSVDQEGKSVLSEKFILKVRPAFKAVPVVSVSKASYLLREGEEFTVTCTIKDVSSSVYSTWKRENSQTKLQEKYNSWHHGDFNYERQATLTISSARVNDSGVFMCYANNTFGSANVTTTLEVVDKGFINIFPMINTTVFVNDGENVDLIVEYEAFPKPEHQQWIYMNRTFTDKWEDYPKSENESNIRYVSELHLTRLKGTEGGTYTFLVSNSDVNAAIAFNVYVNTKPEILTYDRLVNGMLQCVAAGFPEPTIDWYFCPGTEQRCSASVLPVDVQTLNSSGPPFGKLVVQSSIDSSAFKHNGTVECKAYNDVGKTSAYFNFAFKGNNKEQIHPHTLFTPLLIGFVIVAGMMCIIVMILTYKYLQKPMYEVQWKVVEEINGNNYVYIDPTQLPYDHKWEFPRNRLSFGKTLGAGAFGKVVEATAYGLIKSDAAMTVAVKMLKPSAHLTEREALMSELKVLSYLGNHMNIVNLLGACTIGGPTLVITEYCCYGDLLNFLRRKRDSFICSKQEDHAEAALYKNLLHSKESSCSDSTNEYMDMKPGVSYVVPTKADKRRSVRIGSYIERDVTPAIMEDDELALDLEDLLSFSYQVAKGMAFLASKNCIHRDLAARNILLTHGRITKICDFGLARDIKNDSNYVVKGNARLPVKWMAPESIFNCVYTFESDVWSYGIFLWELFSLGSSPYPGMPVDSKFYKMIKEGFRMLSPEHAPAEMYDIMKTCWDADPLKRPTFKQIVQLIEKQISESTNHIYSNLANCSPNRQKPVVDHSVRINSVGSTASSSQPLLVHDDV
Serine/threonine-protein kinase Nek6 (Homo sapiens), sequence (Q9HC98 whole entry): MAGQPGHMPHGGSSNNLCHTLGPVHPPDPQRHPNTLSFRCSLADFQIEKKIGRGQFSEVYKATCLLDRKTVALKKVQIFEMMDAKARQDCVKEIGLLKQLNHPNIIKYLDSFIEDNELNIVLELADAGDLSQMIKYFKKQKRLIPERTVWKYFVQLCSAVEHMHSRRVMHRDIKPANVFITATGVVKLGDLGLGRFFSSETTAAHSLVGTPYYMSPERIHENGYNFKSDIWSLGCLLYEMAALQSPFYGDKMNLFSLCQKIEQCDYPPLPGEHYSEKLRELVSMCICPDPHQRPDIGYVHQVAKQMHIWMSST

Row | Compound | residual activity [1] [%] | residual activity [2] [%] | residual activity [3] [%] | residual activity [4] [%] | residual activity [5] [%] | residual activity [6] [%] | residual activity [7] [%] | residual activity [8] [%] | residual activity [9] [%] | residual activity [10] [%] | residual activity [11] | residual activity [12] [%] | residual activity [13] | residual activity [14] | residual activity [15] [%] | residual activity [16] [%] | residual activity [17] [%] | residual activity [18] [%]
1 | Oc1ccc(Nc2nc(-c3ccc(Cl)cc3)cs2)cc1 | 110 | 76 | 116 | 93 | 102 | 83 | 103 | 106 | 119 | 87 | 116% (inactive) | 123 | 110% (inactive) | 106% (inactive) | 110 | 74 | 105 | 106
2 | Nc1cccc(-c2cc3c(Oc4cccc(O)c4)ncnc3[nH]2)c1 | 20 | 2 | 6 | -3 |  | 83 | 122 | 94 | 71 | 49 |  |  |  |  | 79 | 33 | 105 | 70
3 | Cc1nc(-c2ccccc2)c(-c2ccncc2)o1 | 124 | 98 | 113 | 81 | 109 | 103 | 116 | 94 | 83 | 56 | 105% (inactive) |  | 107% (inactive) | 106% (inactive) | 103 | 48 | 102 | 101
4 | CCOc1cc2ncnc(Nc3cccc(Br)c3)c2cc1OCC | 108 | 101 | 53 | 14 | 110 | 106 | 94 | 100 | 109 | 54 | 112% (inactive) | 125 | 102% (inactive) | 101% (inactive) | 78 | 34 | 102 | 75
5 | CC[n+]1c(/C=C/N(C)c2ccccc2)n(-c2ccccc2)c2ccc(-c3nc4ccccc4s3)cc21 | 123 | 106 | 85 | 128 | 85 | 86 | 84 | 79 | 130 | 71 | 108% (inactive) | 88 | 117% (inactive) | 138% (inactive) |  | 89 | 109 | 81
6 | COc1ccc(OC)c2c(=S)c3ccccc3[nH]c12 | 93 | 93 | 118 | 93 | 100 | 84 | 119 | 76 | 115 | 86 | 97% (inactive) | 91 | 103% (inactive) | 97% (inactive) | 85 | 76 | 90 | 73
7 | Cc1ccc(NC2=CC(=O)c3sc(C)nc3C2=O)cc1 | 101 | 107 |  | 87 | 96 | 99 | 100 | 86 | 115 | 78 | 106% (inactive) | 104 | 109% (inactive) | 92% (inactive) | 86 | 85 | 93 | 92
8 | O=c1c2ccccc2[nH]c(=S)n1CCN1CCC(=C(c2ccc(F)cc2)c2ccc(F)cc2)CC1 | 106 | 89 | 85 | 97 | 78 | 85 | 107 | 69 | 79 | 42 | 99% (inactive) | 107 | 103% (inactive) | 94% (inactive) | 111 | 93 | 103 | 103
9 | c1ccc2c(-c3ccncc3)c[nH]c2c1 | 110 | 98 | 80 | 101 | 109 | 107 | 75 | 110 | 53 | 31 | 95% (inactive) | 110 | 95% (inactive) | 95% (inactive) | 96 | 73 | 98 | 82
10 | O=C1c2ccccc2-[n+]2ccc3c([nH]c4ccccc43)c21 | 106 | 97 | 111 | 91 | 103 | 103 | 116 | 101 | 86 | 54 | 109% (inactive) | 104 |  | 101% (inactive) | 86 | 70 | 107 | 94
11 | COc1cc2ncnc(Nc3ccc(O)c(Br)c3)c2cc1OC | 102 | 103 | 54 | 18 | 106 | 111 | 96 | 101 | 60 | 31 | 86% (inactive) | 110 | 99% (inactive) | 96% (inactive) | 69 | 30 | 104 | 80
12 | O=C1NC(=O)c2cc(Nc3ccc(F)cc3)c(Nc3ccc(F)cc3)cc21 | 113 | 99 | 74 | 51 | 90 | 85 | 73 | 85 | 81 | 101 | 112% (inactive) | 111 | 98% (inactive) | 98% (inactive) | 92 | 80 | 107 | 79
13 | Cc1nc2cc3nc(-c4cccs4)cnc3cc2n1C | 80 | 13 | 78 | 86 | 105 | 107 | 80 | 84 | 98 | 112 | 104% (inactive) | 112 | 102% (inactive) | 107% (inactive) | 104 | 95 | 99 | 86
14 | CC(=O)c1ccc(N2CCOCC2)cc1O |  | 101 | 86 | 93 |  |  | 104 |  | 55 | 46 |  |  | 98% (inactive) |  | 97 | 83 | 104 | 97

From ChEMBL document CHEMBL2218924, “A broad activity screen in support of a chemogenomic map for kinase signalling research and drug discovery” (Biochem J, 2013)
